HepG2 tox: qHTS for Inhibitors of TGF-b: Cytotox Counterscreen | HepG2 CAGA-GFP viability, ATP luminescence, 18 h | Potency, µM (titrated, usually from 46.1 µM), for the others: at the top dose activity change, negative = cytotoxicity, hits mostly cytotoxic | 410,000 tested, 0.76% active
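CellTiter-Glo luminescence gave cytotoxicity after 18 hours at 37 degrees C. The cells were HepG2 CAGA-GFP in 1% FBS DMEM, stimulated with 500 pg/mL TGF-beta after compound addition. %Activity was normalised to no-cell wells (complete cell-killing) and DMSO (no toxicity), and curves were fitted and classified.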
TGFb inhibitor: qHTS for Inhibitors of TGF-b; 410,000 tested, 1.2% active; Potency, µM (top dose mostly 46.1 µM), for inactives: top-dose activity, negative = inhibition, actives largely listed as inhibitors; AID 588855, 2011; HepG2 CAGA-GFP TGF-b/SMAD3 reporter, GFP fluorescence, 18 h; TGF-beta stimulated, 500 pg/mL final; note: % is set by controls: 0 for no effect and ±100 for the full control effect; nearly all actives have a fitted effect of over 65% in size
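Inhibition of TGF-beta-driven CAGA-GFP reporter expression in HEPG2 cells is measured by cellular GFP fluorescence after 18 h stimulation with 500 pg/mL recombinant TGF-beta in 1% FBS medium at 37 degrees C.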
ATXN viability: Viability Counterscreen for Primary qHTS for Inhibitors of ATXN expression; AID 651635, 2014; Potency, µM (doses to about 56.7 µM), hits mostly cytotoxic; S2 cells (HEK-293 line with an ATXN2-luciferase reporter) viability, CellTiter-Fluor protease fluorescence, 24 h; 400,000 tested, 0.49% active; note: nearly all actives have a fitted effect of over 40% in size
ATXN2 expr inh: Primary qHTS for Inhibitors of ATXN expression | HEK-293 ATXN2-luciferase reporter, luminescence, 24 h | Potency, µM (top dose mostly 57 µM), for inactives: top-dose activity change, negative = inhibition, actives largely listed as inhibitors | 360,000 tested, 0.72% active | AID 1745845, 2022; note: % is set by controls: 0 for no effect and ±100 for the full control effect; nearly all actives have a fitted effect of over 55% in size
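qHTS (up to 57 uM final) was run with 24 h compound exposure of reporter cells at 37 °C. Each well was multiplexed: SteadyGlo luminescence measured ATXN2-luciferase expression after a fluorogenic Gly-Phe-AFC viability readout (25 uM final).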
VP16 counter: VP16 counterscreen qHTS for inhibitors of ROR gamma transcriptional activity; Drosophila S2 Gal4-VP16 UAS-luciferase, luminescence, 20 h; Potency, µM (top dose mostly 53.6 µM), inactives show top-dose activity, negative = inhibition, hits mostly inhibitors; 310,000 tested, 3.5% active;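 note: Gal4-VP16 expression switched on by copper sulfate through the metallothionein promoter; % is set by controls: 0 for no effect and ±100 for the full control effect; nearly all actives have a fitted effect of over 50% in size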
RORg inh: qHTS for inhibitors of ROR gamma transcriptional activity. Potency, µM (top dose mostly 53.6 µM), inactives show at the highest dose activity change, negative = inhibition, actives largely listed as inhibitors. Drosophila S2 Gal4-RORgamma UAS-luciferase reporter, 20 h. Nuclear receptor ROR-gamma (Mus musculus), P51450. 310,000 tested, 5.4% active; note: % is set by controls: 0 for no effect and ±100 for the full control effect; nearly all actives have a fitted effect of over 60% in size
Target sequence (P51450 whole entry, looked up, the tested form may be a part): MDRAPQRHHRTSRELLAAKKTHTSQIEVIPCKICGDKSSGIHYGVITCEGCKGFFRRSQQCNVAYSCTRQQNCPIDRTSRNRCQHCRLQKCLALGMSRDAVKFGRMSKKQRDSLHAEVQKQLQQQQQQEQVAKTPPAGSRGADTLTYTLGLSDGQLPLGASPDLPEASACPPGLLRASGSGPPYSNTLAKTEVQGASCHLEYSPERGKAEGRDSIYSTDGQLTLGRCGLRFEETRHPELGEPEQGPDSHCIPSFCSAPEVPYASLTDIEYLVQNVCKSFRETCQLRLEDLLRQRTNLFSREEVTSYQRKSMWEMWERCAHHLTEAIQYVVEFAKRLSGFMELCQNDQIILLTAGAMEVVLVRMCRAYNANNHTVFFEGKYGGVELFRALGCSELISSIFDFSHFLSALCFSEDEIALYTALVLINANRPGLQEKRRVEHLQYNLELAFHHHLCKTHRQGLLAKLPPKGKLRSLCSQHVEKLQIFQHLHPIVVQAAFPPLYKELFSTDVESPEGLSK
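Drosophila Schneider cells stably carrying a metallothionein-driven Gal4 DBD–ROR gamma fusion and a UAS-Photinus luciferase reporter were exposed to compound for 1 hr, then induced with copper sulfate (700 uM final) for 20 hr at ambient temperature before luminescence reading.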
* hit, by the source's call. A selection: hits, their analogues and other compounds. The true share with any hit is near 6.1%. Calls come from the whole dose curve; as a rule, active = well fitted curve in the direction sought with a large enough effect; inconclusive = small, poorly fitted or top-dose-only effect, or another doubt; inactive = no such curve, though single readings can be large; an effect the other way counts as inactive or inconclusive. Potency is the fitted concentration of half-maximal effect.

`O/N=C(/CBr)c1ccc2ccccc2c1` gave HepG2 tox 0% and TGFb inhibitor 12%.
CCc1ccc(NC(=O)C(=O)NCC(c2ccc3c(c2)OCO3)N2CCN(C)CC2)cc1 (configuration not stated) was read as HepG2 tox -13%, TGFb inhibitor 13%, ATXN viability inactive and ATXN2 expr inh -30%.
Screening COc1ccc2c(c1)c1c(c(=O)n(-c3cccc(C)c3)c(=O)n1CC(=O)Nc1c(C)cc(C)cc1C)n2C returned HepG2 tox 9%, TGFb inhibitor -7%, ATXN viability inactive and ATXN2 expr inh 5%.
For COC(=O)C=P(c1ccccc1)(c1ccccc1)c1ccccc1 the results were VP16 counter 3% and RORg inh -4%.
`CN(C)c1ccc(N=Cc2cccc3ccccc23)cc1` gave HepG2 tox -19% and TGFb inhibitor inconclusive.
For C/C(CC(=O)Nc1cc(C)ccn1)=N\NC(=O)c1cccc(C)c1O the results were HepG2 tox -29%, TGFb inhibitor inconclusive, ATXN viability inconclusive, ATXN2 expr inh -17%, VP16 counter 5µM* and RORg inh 11µM*.
CCn1c(=S)[nH]c2cc(C(=O)OC)ccc2c1=O was read as HepG2 tox -12%, TGFb inhibitor -15%, ATXN viability inactive, ATXN2 expr inh -10%, VP16 counter 11µM* and RORg inh 13µM*.
Cc1ccc(NC(CNS(=O)(=O)c2ccc(Cl)cc2)c2ccccc2)cc1 (configuration not stated) was read as HepG2 tox -83%, TGFb inhibitor inconclusive, ATXN viability inactive, ATXN2 expr inh inconclusive, VP16 counter -25% and RORg inh inconclusive.
Cc1ccc(-n2[nH]c(C)c(C=NCc3ccncc3)c2=O)cc1 was read as HepG2 tox -109%, TGFb inhibitor -9%, ATXN viability inactive, ATXN2 expr inh 29%, VP16 counter -16% and RORg inh 6%.
CC(=O)N1CCN(C(=S)Nc2cc(S(=O)(=O)N3CCOCC3)ccc2Cl)CC1 was read as HepG2 tox -18%, TGFb inhibitor -8%, ATXN viability inactive, VP16 counter -4% and RORg inh 24%.
Cc1cnc(NC(=O)c2cc3c(C)nn(-c4ccccc4)c3s2)s1 was read as HepG2 tox -10%, TGFb inhibitor -8%, ATXN viability inactive, ATXN2 expr inh 14%, VP16 counter 1.1µM* and RORg inh 0.89µM*.
Screening Cc1c(N/N=C(\C#N)C(=O)c2ccccc2)c(=O)n(-c2ccccc2)n1C returned HepG2 tox 0%, TGFb inhibitor 1%, ATXN viability inconclusive, ATXN2 expr inh 14µM*, VP16 counter inconclusive and RORg inh 16µM*.
For CCNC(=S)N/N=C/c1ccc(F)cc1 the results were VP16 counter 7.9µM* and RORg inh 2.2µM*.
Screening NC(=S)N/N=C/c1ncc(C(F)(F)F)cc1Cl returned HepG2 tox -53%, TGFb inhibitor 4.5µM*, ATXN viability 14µM*, ATXN2 expr inh 7.9µM*, VP16 counter 0.5µM* and RORg inh 0.63µM*.
For COc1ccc(-c2cc(C(C)=O)c(C)n2CCC(=O)Nc2cc(Cl)ccc2C)cc1 the results were HepG2 tox -19% and TGFb inhibitor -24%.
`Cc1ccc(NC(=O)Nc2nnc(N3CCCC3)s2)c(C)c1` gave HepG2 tox 5%, TGFb inhibitor -2%, ATXN viability inactive and ATXN2 expr inh 1%.
Screening CCCCc1ccc(NC(=O)COc2ccc(C(=O)Nc3ccccc3C)cc2)cc1 returned VP16 counter 11µM* and RORg inh inconclusive.
NC(=S)n1[nH]c(-c2ccc([N+](=O)[O-])cc2)c(N=Nc2ccc(Cl)cc2)c1=O was read as HepG2 tox 2.5µM*, TGFb inhibitor 2.5µM*, ATXN viability inactive, ATXN2 expr inh inconclusive, VP16 counter inconclusive and RORg inh 0.4µM*.
For O=C(CN1CCOCC1)NNC(=S)Nc1ccccc1 the results were HepG2 tox -40%, TGFb inhibitor -17%, ATXN viability inactive, VP16 counter 1.3µM* and RORg inh 29%.
COc1ccc(Cl)cc1-c1n[nH]c(=S)n1C1CCCCC1 was read as HepG2 tox -14%, TGFb inhibitor -5%, ATXN viability inactive, ATXN2 expr inh 5%, VP16 counter 7.9µM* and RORg inh 4µM*.
O=C(Nc1ccc(OC(F)F)c(Cl)c1)C(c1ccccc1)c1ccccc1 was read as HepG2 tox 20µM*, TGFb inhibitor 22µM*, ATXN viability inactive, ATXN2 expr inh inconclusive, VP16 counter inconclusive and RORg inh inconclusive.
Screening O=C(N/N=C/c1ccccn1)c1ccc(Br)cc1 returned HepG2 tox -8%, TGFb inhibitor inconclusive, ATXN viability inconclusive, ATXN2 expr inh inconclusive, VP16 counter 3.2µM* and RORg inh 6.3µM*.
Screening CC(C)(C)c1ccc(C(=O)C[n+]2ccccc2Cl)cc1 returned HepG2 tox -1% and TGFb inhibitor -10%.
COc1ccc(-c2csc(NC(=S)NC(=O)/C=C/c3ccco3)n2)cc1OC was read as HepG2 tox -27%, TGFb inhibitor 10%, ATXN viability inconclusive, ATXN2 expr inh -32%, VP16 counter 14µM* and RORg inh 7.9µM*.
O=C(COC(=O)/C=C/c1ccccc1)Nc1ccc(Cl)cn1 was read as HepG2 tox -8%, TGFb inhibitor -16%, ATXN viability inactive and ATXN2 expr inh -13%.
CCC1CN(C(=O)N2CCC(C(=O)NCCc3ccccc3Cl)CC2)c2cc(C)ccc2O1 (configuration not stated) was read as HepG2 tox -34% and TGFb inhibitor 11µM*.
O=C(Cc1cccs1)N/N=C/C=C/c1ccccc1 was read as HepG2 tox 9%, TGFb inhibitor 5%, ATXN viability inactive, ATXN2 expr inh 1%, VP16 counter 2% and RORg inh 13%.

Compound activity: PubChem BioAssay, National Center for Advancing Translational Sciences (NCATS)
